# Laboratory results: PubChem BioAssay AID889 (National Center for Advancing Translational Sciences (NCATS), 2007)
# About 15 (0.02%) of roughly 75,000 compounds were called active. A call without a number means that no potency is given here. Another 3% or so got no clear call; they are omitted. This excerpt belongs to a sample that is enriched for actives. Values without a mark were called inactive. The call rests on the fitted dose curve; in most records, active means well fitted inhibition curve with a large enough effect in the main read-out, with a control signal flat (not every such curve was filed as active); inconclusive means small, poorly fitted or top-dose-only effect, or a change in a side signal; inactive means flat fitted curve, though single readings scatter.
# Biological target: Caspase-7 (Homo sapiens) (UniProt P55210)
# Sequence (P55210 24-198 limits assumed): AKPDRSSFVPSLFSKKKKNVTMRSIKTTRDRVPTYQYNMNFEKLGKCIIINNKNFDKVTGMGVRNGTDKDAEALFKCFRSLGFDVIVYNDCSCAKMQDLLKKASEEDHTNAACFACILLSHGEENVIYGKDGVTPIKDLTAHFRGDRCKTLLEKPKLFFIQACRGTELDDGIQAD
# Sequence (P55210 207-303 limits assumed): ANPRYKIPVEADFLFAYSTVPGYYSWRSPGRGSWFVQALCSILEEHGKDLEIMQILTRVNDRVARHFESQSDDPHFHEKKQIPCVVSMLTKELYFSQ
# Assay: qHTS Assay for Allosteric/Competitive Inhibitors of Caspase-7
# Settings: recombinant caspase-7, Ac-DEVD-AFC fluorescence rate; series mostly up to 57.5 µM
# From the text: NIH Molecular Libraries Screening Centers Network [MLSCN]
# NIH Chemical Genomics Center [NCGC]
# PI Name: Dr. James Wells,
# Dr. Enrique Perez-Paya, Dr.Janice Williams, Dr. Dennis Wolan, a person
# The caspases (Cysteine Aspartyl Protease) comprise a related family of 14 dimeric proteases that are critical mediators of apoptosis (programmed cell death) and inflammation. The caspases represent an important class of drug targets for stroke, ischemia, cancer and inflammatory diseases. […] One goal of this project was to identify compounds that act as allosteric inhibitors via stabilizing the procaspase form of the enzyme. Previous work in Well's laboratory has shown that such allosteric inhibitors can be identified and these act by binding at the dimer interface of enzyme (Hardy, Lam et al., 2004).
# The biochemical assay was configured using purified caspase 7 at a high enzyme concentration to promote formation of the homodimers and thus facilitate the identification of allosteric inhibitors. The overall goal was to identify reversible inhibitors with better drug-like properties than the currently available set of aspartyl-containing peptidomimetics that covalently bind the active site. Caspase 7 was assayed using the profluorescent substrate Ac-DEVD-AFC. After initiation of the assay with substrate the plates were rapidly read using an automated robotic system (Kalypsys, Inc.) to maintain consistent timing. A kinetic mode of detection was used where the initial rate was collected (estimated final product formation was ~10%). Compounds were screened as a concentration-titration series that ranged from 57 uM to 0.7 nM. Below is the protocol used for caspase 7.
# NCGC Assay Protocol Summary:
# Caspase 7 was prepared in buffer (50 mM HEPES pH 7.5, 50 mM KCl, 200 mM NaCl, 10 mM DTT, 0.1% CHAPS) at a concentration of 66.6 nM and 3 uL was dispensed to all wells using black solid Kalypsys 1536-well plates. 20 nL of DMSO containing compounds was added using a pin-tool (Kalypsys Inc.) to columns 5-48. Then 20 nL of DMSO solution from a control plate was added to columns 1-4. Controls were: Column 1, 16 point titration with each concentration in duplicate (1:1 dilutions in DMSO; final starting concentration was 57 uM) of the caspase 7 inhibitor Ac-DEVD-CHO (Alexis Biochemicals); Column 2, a 16 point titration with each concentration in duplicate of the free AFC fluorophore prepared in DMSO (Alexis Biochemicals), final starting was 40 uM; Column 3 neutral (DMSO only) control; Column 4: DMSO alone, to serve as a negative control (no substrate was added). Then 1 uL of 20 uM the substrate Ac-DEVD-AFC (Alexis Biochemicals) prepared in the same buffer was dispensed to all wells except columns 2 and 4 and the plates were immediately transferred (< 1 min) to the Viewlux. The plates were then exposed using 405 nm excitation/520 nm emission filters for 4 sec and read at 20 sec intervals for 3 min. Final enzyme concentration was 50 nM and the final substrate concentration was 5 uM.
# Concentration-response curves were fitted to the data calculated from slope of the linear regression of fluorescent intensity versus time (the rate). The concentration-effect curves were then classified based on curve quality (r2), response magnitude and degree of measured activity. […] Inconclusive compounds had appreciable concentration-dependent effects on both the measured rate and the interpolated basal fluorescence intensity at the start of the reaction but where the basal fluorescent intensity was marginal (e.g. < 10-fold). Inconclusive compounds also encompass highly fluorescent compounds (>100-fold increases in fluorescent intensities values relative to controls) where artificial concentration-dependent decreases in the rate occurred at high compound concentrations due to fluorescent interferences.
# Keywords: Caspase 7, proteases, profluorescent, MLSMR, MLSCN, NIH Roadmap, qHTS, NCGC
# Potency means the concentration at half of the fitted maximal effect.
Compound,"activity change, negative = inhibition",Potency
C[C@@H]1O[C@@H](OC[C@H]2O[C@@H](Oc3c(-c4cccc(O)c4O)oc4cc(O)cc(O)c4c3=O)[C@H](O)[C@@H](O)[C@@H]2O)[C@H](O)[C@H](O)[C@H]1O,inactive,–
Cc1nc2cc(-c3ccc(F)cc3)nn2c(N2CCOCC2)c1C,inactive,–
COc1ccc(-c2nc3cnc(OC)nc3n(Cc3ccc(F)cc3)c2=O)cc1,inactive,–
O=C(NCc1ccccn1)c1cc2ccccc2oc1=O,inactive,–
CCOc1cc(C(=S)N2CCOCC2)ccc1O,inactive,–
CCNC(=O)CCc1nc(-c2ccc(C(C)(C)C)cc2)no1,inactive,–
N#CCCN1CCN(S(=O)(=O)c2ccc(S(=O)(=O)N3CCCC3)cc2)CC1,inactive,–
COc1ccc(S(=O)(=O)N(C)CC(=O)Nc2ccc3c(c2)OCCO3)cc1OC,inactive,–
O=C(CSc1nc2ccccc2o1)N1CCN(c2ccccc2)CC1,inactive,–
OCCCNCc1ccccn1,0.29% [at 11.5 µM],–
Cc1c(NC(=O)Nc2ccccc2Cl)sc(=S)n1C,inactive,–
COc1ccc(N2C(=O)C3CCCN3C2c2cc(OC)c(OC)cc2OC)cc1 (centres undefined),inactive,–
COc1c2c(cc3occ(-c4ccc5c(c4)OCO5)c(=O)c13)OC(C)(C)C=C2,inactive,–
O=C(O)CC(C(=O)O)C(CC(=O)O)C(=O)O (centres undefined),inactive,–
CCCc1nc2c(C)cc(-c3nc4ccccc4n3C)cc2n1Cc1ccc(-c2ccccc2C(=O)O)cc1,inactive,–
Cc1cc(NC(=O)CCC(=O)N(c2cccc(F)c2)C(C(=O)NC2CCCC2)c2ccncc2)no1 (centres undefined),inactive,–
C=C(C)C1CC=C(CO)CC1 (centres undefined),inactive,–
O=C(CSc1nc2ncccc2[nH]1)Nc1ccc2c(c1)OCCO2,inactive,–
Nc1ncnc2c1ncn2C1CC(O)C(CO)O1 (centres undefined),inactive,–
CC1(C)OC2CO[C@]3(COS(N)(=O)=O)OC(C)(C)OC3C2O1 (some centres undefined),inactive,–
COC(=O)[C@@H]1C[C@@]2(O)[C@H](O)[C@H](O)[C@H](O)C[C@H]2N1Cc1ccc(C)s1,inactive,–
CCN(c1ccccc1)S(=O)(=O)c1cccc(C(=O)O)c1,inactive,–
O=C1OC(C(O)CO)C(O)=C1O (centres undefined),inactive,–
COc1ccc(C2CC(=O)c3c(O)cc(OC4OC(COC5OC(C)C(O)C(O)C5O)C(O)C(O)C4O)cc3O2)cc1O (centres undefined),inactive,–
CO[C@H]1COC(=O)CCC[C@@H](C)[C@H](OC)COC(=O)[C@@H](C)NC(=O)C/C=C\[C@@H]1C,0.707% [at 11.5 µM],–

Compound,"activity change, negative = inhibition",Potency
CCOC(=O)N1CCN(C(=O)CNC(=O)Cc2ccc(Cl)cc2)CC1,inactive,–
CCCN1[C@H](C(=O)OC)C[C@@]2(O)[C@@H](O)[C@@H](O)[C@@H](O)C[C@@H]12,inactive,–
O=C(NCc1ccccn1)c1ccc2nc(-c3ccco3)c(-c3ccco3)nc2c1,–,25.1 µM (active)
COc1ccc(S(=O)(=O)Nc2c(C)n(C)n(-c3ccccc3)c2=O)cc1,inactive,–
Cc1cnc(C(=O)OCC(=O)Nc2ccc(Cl)cc2Cl)cn1,inactive,–
CC(=O)OC(C(=O)NC1CCCCC1)c1ccccc1 (centres undefined),inactive,–
COc1ccc(CC(=O)Nc2nc3n(n2)C(c2ccccc2)CC(=O)N3)cc1OC (centres undefined),inactive,–
COc1cc(=O)[nH]c(=O)n1C(=O)Cc1ccccc1,inactive,–
COc1ccc(S(=O)(=O)N2CCCC2)c(C)c1C,inactive,–
Cc1cc(C)c(C)c(S(=O)(=O)Nc2ccc(O)cc2)c1C,inactive,–
COc1cccc(N2CCN(C(=O)C3CCCN(S(=O)(=O)c4cnc[nH]4)C3)CC2)c1 (centres undefined),inactive,–
CCOC(=O)C1CCN(C(=O)COc2cc(C)c(Br)c(C)c2)CC1,inactive,–
Cc1cccc(-c2cc(=O)c3cc(C)ccc3o2)c1,inactive,–
CN(C)CCSS(=O)(=O)O,-1.05% [at 11.5 µM],–
Cc1nn2c3cc(N4CCOCC4)ccc3nc2c2ccccc12,inactive,–
O=C1CSC(c2cccc(F)c2)N1c1ccccc1F (centres undefined),inactive,–
O=C(Nc1cccc(-c2nnc(-c3ccccc3)o2)c1)C1CCCO1 (centres undefined),inactive,–
COc1ccc(OCc2cccc(C(=O)N3CCCC3)c2)cc1,inactive,–
COc1cccc(OC)c1C(=O)Nc1nnc(C(C)C)s1,inactive,–
CCOC(=O)C1CCCN(C(=O)c2ccc(CS(=O)(=O)c3ccc(Br)cc3)o2)C1 (centres undefined),inactive,–
CC(C)CN1CCc2nc(-c3ccccc3)c3c(c2C1)COC(C)C3 (centres undefined),-0.41% [at 11.5 µM],–
CC(C)N(CCNC(=O)c1ccc(-n2c(=O)c(=O)[nH]c3ccccc32)cc1)C(C)C,inactive,–
COc1ccc(-c2cc(C(=O)NC(C(=O)O)C(C)C)c(C)o2)cc1OC (centres undefined),inactive,–
Cc1cccc(NC(=O)CSc2nnc(CCCCCNC(=O)OC(C)(C)C)o2)c1C,inactive,–
